High-throughput results (PubChem BioAssay)
A selection: hits, their analogues and other compounds. The true share with any hit is near 2.8%.
POLI inh: DNA polymerase iota (human) inhibition. Q9UNA4. Pol iota fluorescent replication assay, 10 min. Potency, µM (titrated, usually from 115 µM), usual class: inhibitors. hit rate 1% among 390,000. AID 588590
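Pol iota at 10 nM preincubated 15 min with compounds at room temperature; reaction started with fluorescent substrate, 50 nM final. Fluorescence read kinetically at 0 and 10 min; buffer-only wells as negative control.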
PI5P4Ka inh: blocks human PI5P4K alpha kinase activity; P48426; max response, %; PI5P4Kalpha enzyme, ADP-Glo luminescence, 60 min; hits give low values; hit rate 1.2% among 330,000; active = max response of -50% or lower; inconclusive = between -30% and -50%; inactive = -30% or higher; also: value at the top dose of about 77 µM
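ADP-Glo luminescence end-point after a 60 min room-temperature kinase reaction. PI5P4Kalpha and substrate in HEPES pH 7.4 buffer with EGTA, 0.1% CHAPS and 5% DMSO; ATP at 5 microM final.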
WRN helicase inh-1: inhibitors of human WRN helicase. hit rate 0.46% among 360,000. AID 651768. WRN helicase unwinding, fluorescent forked duplex, kinetic. Potency, µM (titrated, usually from 114 µM), usual class: inhibitors. Q14191; also: nearly all actives have a fitted effect of over 55% in size
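WRN at 20 nM final was preincubated with compound for 15 min at room temperature; reaction started with 100 nM forked duplex oligonucleotide carrying fluorophore and quencher plus 2 mM ATP (final). Unwinding followed kinetically by red fluorescence (ex 525/em 598 nm).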
Pol kappa inh: DNA polymerase kappa (human) inhibition | purified Pol kappa, fluorescent DNA synthesis assay, 10 min | hit rate 0.53% among 400,000 | Q9UBT6 | AID 588579 | Potency, µM (series often up to 107 µM), actives largely listed as inhibitors
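Activity was followed as the change in fluorescence between reads at 0 and 10 min after starting the reaction with 50 nM substrate. Beforehand, 10 nM polymerase had been preincubated with compound for 15 min at room temperature.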
Pol beta inh: blocks human DNA polymerase beta activity. Pol beta primer extension/strand displacement, fluorescence kinetic. Potency, µM (highest dose often 114 µM), hits mostly inhibitors. P06746. hit rate 1.3% among 340,000
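Pol beta (10 nM) and compounds were preincubated 15 min at room temperature, then 50 nM substrate (final) started primer extension/strand displacement. Reads were taken at 0 and 10 min; concentration-response data were fitted to a four-parameter Hill equation.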
POLH inh: DNA polymerase eta (human) inhibition | recombinant Pol eta, fluorescent DNA replication assay | Potency, µM (top dose mostly 114 µM), hits mostly inhibitors | hit rate 1.2% among 390,000 | AID 588591
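Fluorescent replication assay: 50 nM final substrate added after a 15 min room-temperature compound preincubation with 10 nM enzyme. Signal taken at 0 min and again at 10 min.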
WRN helicase inh-2: WRN helicase inhibition, cherry-pick retest | Potency, µM (doses to about 57.1 µM), usual class: inhibitors | WRN helicase DNA unwinding, fluorescence kinetic | hit rate 63% among 610 | shares compounds with WRN helicase inh-1 | AID 720497; also: nearly all actives have a fitted effect of over 65% in size
TO displacement: counter-screen for WRN helicase inhibitors: DNA binding; Potency, µM (top dose mostly 57.1 µM), hits mostly inhibitors; thiazole orange DNA binding displacement, fluorescence; AID 720499; hit rate 10% among 610; shares compounds with WRN helicase inh-1;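 also: drop in dye fluorescence marks compound binding to DNA; nearly all actives have a fitted effect of over 60% in size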
BLM helicase inh: blocks human BLM helicase in WRN counterscreen. AID 720503. Recombinant BLM helicase DNA unwinding, red fluorescence. shares compounds with WRN helicase inh-1. Potency, µM (doses to about 57.1 µM), usual class: inhibitors. hit rate 60% among 610; also: nearly all actives have a fitted effect of over 60% in size
Target sequence (P54132 whole entry, looked up): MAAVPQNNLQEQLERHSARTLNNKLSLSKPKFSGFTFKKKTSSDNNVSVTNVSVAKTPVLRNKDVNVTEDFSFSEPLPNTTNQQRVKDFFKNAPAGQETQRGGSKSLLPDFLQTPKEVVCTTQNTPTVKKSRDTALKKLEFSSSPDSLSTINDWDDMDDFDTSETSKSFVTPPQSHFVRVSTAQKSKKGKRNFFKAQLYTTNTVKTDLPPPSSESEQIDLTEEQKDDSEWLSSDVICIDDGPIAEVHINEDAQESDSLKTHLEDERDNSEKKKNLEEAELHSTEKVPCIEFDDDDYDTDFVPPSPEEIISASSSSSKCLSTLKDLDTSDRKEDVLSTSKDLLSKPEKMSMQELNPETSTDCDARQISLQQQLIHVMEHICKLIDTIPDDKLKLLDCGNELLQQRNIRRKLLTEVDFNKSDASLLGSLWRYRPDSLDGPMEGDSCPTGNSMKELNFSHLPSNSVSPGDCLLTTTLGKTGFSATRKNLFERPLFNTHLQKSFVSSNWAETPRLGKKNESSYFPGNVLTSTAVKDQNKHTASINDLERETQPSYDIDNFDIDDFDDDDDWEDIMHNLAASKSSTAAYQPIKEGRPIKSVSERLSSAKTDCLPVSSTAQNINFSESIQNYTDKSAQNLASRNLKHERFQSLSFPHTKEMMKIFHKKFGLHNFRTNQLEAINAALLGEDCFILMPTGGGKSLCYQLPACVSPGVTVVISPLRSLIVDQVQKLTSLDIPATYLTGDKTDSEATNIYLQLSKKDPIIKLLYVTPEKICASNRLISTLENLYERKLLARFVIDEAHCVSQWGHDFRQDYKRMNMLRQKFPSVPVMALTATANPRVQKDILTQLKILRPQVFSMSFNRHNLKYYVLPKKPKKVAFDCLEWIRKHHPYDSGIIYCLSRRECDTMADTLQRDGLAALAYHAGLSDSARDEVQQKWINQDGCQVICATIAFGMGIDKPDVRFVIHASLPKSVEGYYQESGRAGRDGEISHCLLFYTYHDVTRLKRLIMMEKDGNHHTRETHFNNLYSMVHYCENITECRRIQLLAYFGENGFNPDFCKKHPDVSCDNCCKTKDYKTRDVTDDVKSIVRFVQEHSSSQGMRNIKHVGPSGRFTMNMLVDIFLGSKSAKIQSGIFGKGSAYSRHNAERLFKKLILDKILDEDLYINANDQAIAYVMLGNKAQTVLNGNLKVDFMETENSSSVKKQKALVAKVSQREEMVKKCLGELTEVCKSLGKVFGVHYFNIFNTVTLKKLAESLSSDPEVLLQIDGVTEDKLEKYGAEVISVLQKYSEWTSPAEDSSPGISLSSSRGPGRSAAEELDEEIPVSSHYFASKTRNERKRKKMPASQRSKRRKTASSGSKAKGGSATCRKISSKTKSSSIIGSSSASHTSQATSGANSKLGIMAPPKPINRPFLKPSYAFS
Large screens that a line does not name were inactive (follow-up assays come after a bar, where shown). Unless noted, calls follow the shape of the dose curve; as a rule, active = well fitted curve in the direction sought with a large enough effect; inconclusive = small, poorly fitted or top-dose-only effect, or another doubt; inactive = no such curve, though single readings can be large; an effect the other way counts as inactive or inconclusive.

COc1ccc(CCNC(=O)CS(=O)(=O)Cc2nc(-c3cccc(Cl)c3)oc2C)cc1OC	none (no result: PI5P4Ka inh, WRN helicase inh-1)
O=C(O)c1cccc(-c2ccc(/C=N/Nc3ccc([N+](=O)[O-])cc3)o2)c1	WRN helicase inh-1 inconclusive, POLH inh inconclusive
Cc1ccc(N2CC(NC(=O)N3CCN(C(=O)c4ccco4)CC3)CC2=O)cc1 (stereo unspecified)	none (no result: Pol beta inh)
CN1CCN(C2=C(Cl)C(=O)c3ccccc3C2=O)CC1	POLI inh 6.3µM, WRN helicase inh-1 inconclusive, POLH inh 3.5µM (no result: Pol beta inh) | WRN helicase inh-2 inconclusive | TO displacement inactive | BLM helicase inh 3.4µM
O=C1CCN(CCc2ccccc2)CCN1[C@H](COc1ccccc1)Cc1ccccc1	none
Cc1onc(-c2c(F)cccc2Cl)c1C(=O)OCC(=O)N(C)c1ccccc1	none (no result: POLI inh, Pol kappa inh, Pol beta inh)
Nc1c(S(=O)(=O)O)cc(NC(=O)c2ccccc2)c2c1C(=O)c1ccccc1C2=O	POLI inh inconclusive, PI5P4Ka inh -77, WRN helicase inh-1 28µM, Pol beta inh 22µM, POLH inh 18µM | WRN helicase inh-2 12µM | TO displacement 11µM | BLM helicase inh 19µM
COc1cccc(NC(=O)NNC(=O)COc2ccc3ccccc3c2)c1	none
CC(=O)Nc1cccc(Nc2nc3ccccc3n3c(C)nnc23)c1	none (no result: PI5P4Ka inh, WRN helicase inh-1)
CC1=C(C)CS(=O)N(S(=O)(=O)c2ccccc2)C1 (stereo unspecified)	POLI inh inconclusive, WRN helicase inh-1 40µM (no result: PI5P4Ka inh) | WRN helicase inh-2 inactive | TO displacement inactive | BLM helicase inh inactive
Nc1cccnc1S(=O)(=O)c1cccc(C(F)(F)F)c1	none (no result: Pol beta inh)
O=C1NC(=Nc2ccc(O)cc2)S/C1=C\C=C\c1ccco1	POLI inh inconclusive, PI5P4Ka inh inconclusive, WRN helicase inh-1 inconclusive, Pol beta inh 20µM, POLH inh 32µM | WRN helicase inh-2 19µM | TO displacement inconclusive | BLM helicase inh 22µM
CCc1ccccc1OCC(=O)Nc1ccc(S(N)(=O)=O)cc1	none (no result: PI5P4Ka inh)
C/C=C(\C)C(=O)Nc1cccc(C2=NOC3(C2)C[C@@H](C(N)=O)N(C(=O)/C(C)=C/C)C3)c1 (stereo partly specified)	none
CCOC(=O)C(=O)c1csc(NC(=O)CCSc2ccc(C)cc2)n1	none
CCOc1c(OC(C)=O)ccc(/C=C/c2ccc3cccc(OC(C)=O)c3n2)c1[N+](=O)[O-]	none (no result: PI5P4Ka inh)
Cc1ccc(Cn2c(C(C)Nc3nc(C)cs3)nc3cc(Cl)c(Cl)cc32)cc1 (stereo unspecified)	none (no result: Pol beta inh)
Cc1c(Cl)cccc1NC(=O)C1NC(=O)CC1c1ccccc1 (stereo unspecified)	POLH inh inconclusive
Cc1ccc(C)c(S(=O)(=O)Nc2ccc(C(=O)N3CCCCC3)cc2)c1	none
COc1ccc([N+](=O)[O-])c(S(=O)(=O)c2ccccc2)n1	POLI inh 14µM, WRN helicase inh-1 32µM | WRN helicase inh-2 inconclusive | TO displacement inactive | BLM helicase inh inactive
N#C/C(=C\c1ccc(O)c([N+](=O)[O-])c1)c1nc2ccccc2s1	POLI inh inconclusive, WRN helicase inh-1 32µM, Pol beta inh 50µM, POLH inh 20µM | WRN helicase inh-2 24µM | TO displacement 22µM | BLM helicase inh 24µM
COc1ccc(NC(=O)CN(C)CC(=O)Nc2ccccc2SC)cc1	WRN helicase inh-1 28µM | WRN helicase inh-2 inactive | TO displacement inactive | BLM helicase inh inactive
O=C(CSc1nccn1-c1ccccc1)c1ccc(Cl)cc1	none
Cc1sc2nc(CN3CCCC3)nc(NCc3ccncc3)c2c1C	none
